We go through 1 molecule from the supplement of paper PMC8728848.

The full list was thinned out, with the strongest signals kept by preference.

Common to all, as to assay: glycan array binding signal (z-score within array); higher = stronger binding
Holding throughout (settings): glycan notation: IUPAC condensed, linker removed

One experiment addresses Fuc(a1-2)Gal(b1-3)GlcNAc. An outline of the steps:
(§1)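 Arrays were curated from the Consortium for Functional Glycomics database, 3228 in total, and kept only where the protein sequence was available. Binding is expressed as a within-array Z-score. This score was averaged across arrays of the same protein sequence at different concentrations or buffers and across linkers, and negative values can be read as non-binding.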

Experiment [1] has as its target Fuc(a1-2)Gal(b1-4)GlcNAc(b1-2)Man(a1-3)[Fuc(a1-2)Gal(b1-4)GlcNAc(b1-2)Man(a1-6)]Man(b1-4)GlcNAc(b1-4)[Fuc(a1-6)]GlcNAc. An outline of the steps: as §1
The target in experiment [2] is Fuc(a1-2)Gal(b1-4)GlcNAc6S. An outline of the steps:
as §1

The target of experiment [3] is Fuc(a1-2)Gal(b1-4)[Fuc(a1-3)]GlcNAc(b1-3)Gal(b1-4)[Fuc(a1-3)]GlcNAc(b1-3)Gal(b1-4)[Fuc(a1-3)]GlcNAc. In short, it runs like this:
as §1

In experiment [4] the target is Fuc(a1-2)[Gal(a1-3)]Gal(b1-4)GlcNAc(b1-2)Man(a1-3)[Fuc(a1-2)[Gal(a1-3)]Gal(b1-4)GlcNAc(b1-2)Man(a1-6)]Man(b1-4)GlcNAc(b1-4)[Fuc(a1-6)]GlcNAc. An outline of the steps:
as §1

The target in experiment [5] is Fuc(a1-2)[GalNAc(a1-3)]Gal(b1-3)GlcNAc(b1-2)Man(a1-3)[Fuc(a1-2)[GalNAc(a1-3)]Gal(b1-3)GlcNAc(b1-2)Man(a1-6)]Man(b1-4)GlcNAc(b1-4)[Fuc(a1-6)]GlcNAc. In short, it runs like this:
as §1

For experiment [6], the target named is Gal(a1-3)Gal(b1-3)GlcNAc(b1-3)GalNAc. An outline of the steps: as §1
For experiment [7], the target named is Gal(b1-3)GlcNAc(a1-6)Gal(b1-4)GlcNAc. An outline of the steps: as §1
Experiment [8] deals with Gal(b1-3)GlcNAc(b1-2)[Gal(b1-3)GlcNAc(b1-6)]Man(a1-6)[Gal(b1-3)GlcNAc(b1-2)Man(a1-3)]Man(b1-4)GlcNAc(b1-4)GlcNAc. In short, it runs like this: as §1
The target in experiment [9] is Gal(b1-3)GlcNAc(b1-3)Gal(b1-4)GlcNAc(b1-2)[Gal(b1-3)GlcNAc(b1-3)Gal(b1-4)GlcNAc(b1-6)]Man(a1-6)[Gal(b1-3)GlcNAc(b1-3)Gal(b1-4)GlcNAc(b1-2)Man(a1-3)]Man(b1-4)GlcNAc(b1-4)[Fuc(a1-6)]GlcNAc. In short, it runs like this:
as §1

For experiment [10], the target named is Gal(b1-3)GlcNAc(b1-3)Gal(b1-4)GlcNAc(b1-3)Gal(b1-4)GlcNAc(b1-2)[Gal(b1-3)GlcNAc(b1-3)Gal(b1-4)GlcNAc(b1-3)Gal(b1-4)GlcNAc(b1-6)]Man(a1-6)[Gal(b1-3)GlcNAc(b1-3)Gal(b1-4)GlcNAc(b1-3)Gal(b1-4)GlcNAc(b1-2)Man(a1-3)]Man(b1-4)GlcNAc(b1-4)[Fuc(a1-6)]GlcNAc. An outline of the steps:
as §1

Experiment [11] deals with Gal(b1-4)GalNAc(b1-3)[Fuc(a1-2)]Gal(b1-4)GlcNAc. An outline of the steps:
as §1

The target of experiment [12] is Gal(b1-4)GlcNAc(b1-3)Gal(b1-4)GlcNAc(b1-2)Man(a1-3)[Gal(b1-4)GlcNAc(b1-3)Gal(b1-4)GlcNAc(b1-2)Man(a1-6)]Man(b1-4)GlcNAc(b1-4)GlcNAc. An outline of the steps:
as §1

Experiment [13] has as its target Gal(b1-4)GlcNAc(b1-3)Gal(b1-4)GlcNAc(b1-3)Gal(b1-4)GlcNAc(b1-3)Gal(b1-4)GlcNAc(b1-3)Gal(b1-4)GlcNAc(b1-3)Gal(b1-4)GlcNAc(b1-2)Man(a1-3)[Gal(b1-4)GlcNAc(b1-3)Gal(b1-4)GlcNAc(b1-3)Gal(b1-4)GlcNAc(b1-3)Gal(b1-4)GlcNAc(b1-3)Gal(b1-4)GlcNAc(b1-3)Gal(b1-4)GlcNAc(b1-2)Man(a1-6)]Man(b1-4)GlcNAc(b1-4)GlcNAc. In short, it runs like this:
as §1

Experiment [14] concerns the target Gal(b1-4)GlcNAc(b1-6)[Gal(b1-4)GlcNAc(b1-3)]GalNAc. In short, it runs like this: as §1
The target of the next experiment is Gal3S(b1-4)Glc. An outline of the steps:
as §1

Another experiment concerns the target Gal6S(b1-4)GlcNAc. An outline of the steps: as §1
Experiment [15] has as its target GalNAc(b1-4)GlcNAc(b1-2)Man. In short, it runs like this:
as §1

Another experiment concerns the target GalNAc(b1-4)GlcNAc6S. An outline of the steps: as §1
In a further experiment the target is GalNAc(b1-6)GalNAc. In short, it runs like this: as §1
For experiment [16], the target named is GlcNAc(b1-2)Man(a1-3)[GlcNAc(b1-4)][GlcNAc(b1-2)Man(a1-6)]Man(b1-4)GlcNAc(b1-4)[Fuc(a1-6)]GlcNAc. In short, it runs like this:
as §1

The target in experiment [17] is GlcNAc(b1-2)[GlcNAc(b1-6)]Man(a1-6)[GlcNAc(b1-2)Man(a1-3)]Man(b1-4)GlcNAc(b1-4)GlcNAc. An outline of the steps: as §1
Experiment [18] concerns the target GlcNAc(b1-3)Gal(b1-4)GlcNAc(b1-3)Gal(b1-4)GlcNAc(b1-2)Man(a1-3)[GlcNAc(b1-3)Gal(b1-4)GlcNAc(b1-3)Gal(b1-4)GlcNAc(b1-2)Man(a1-6)]Man(b1-4)GlcNAc(b1-4)[Fuc(a1-6)]GlcNAc. An outline of the steps:
as §1

B1: Pwp4 (Candida glabrata) (protein)
chain: MGSSHHHHHHSSGLVPRGSHMASVGNPITVSNVCSFPKNWHRTAGFRALTARLGIGIQSDSYKELLNYPGTFQLTTQQSSTTKPNFQISGLVGNIYGLTIVPSYLLVELTGYFVPPVSGEYTFSLEGSDDAAIIFIANPSTFKCGHVEDWPTAYDNDVTVTESIHATRTIYMIEGVAYPIRIAYYNGLSLGKLQASFTDPEGVKRVDWNGYIWRYDSCDTCSYV
For the molecule B1, the “glycan array binding signal (z-score)” value with Fuc(a1-2)Gal(b1-3)GlcNAc is -0.913; in [1], 0.039; in experiment [2], -0.4; in [3] it was 1.61; in [4] it was -0.415; in experiment [5], -0.763. The “glycan array binding signal (z-score)” value was -0.55 in experiment [6]; 2.97 in experiment [7]; -0.162 in experiment [8]; 5.18 in [9]; 2.9 in experiment [10]; -0.019 in experiment [11]. Moreover, the “glycan array binding signal (z-score)” value was 0.09 in experiment [12]; 3.83 in experiment [13]; 0.033 in [14]; -0.366 with Gal3S(b1-4)Glc; -0.68 with Gal6S(b1-4)GlcNAc; -0.392 in [15]. The “glycan array binding signal (z-score)” value with GalNAc(b1-4)GlcNAc6S is -0.423; in the experiment with GalNAc(b1-6)GalNAc it was -0.402; in experiment [16] it was -1; in experiment [17], 7.51; in experiment [18], 1.26.
